# Publication PMC5540273 (PLoS ONE, 2017)
# Experiments:
# Details in all cases: concentration: 1 μM, replicates: in singlicate; n = 1
# [1] = tested on: PRKX
# [2] = tested on: PRP4
# [3] = tested on: T1, PYK2
# T1 construct: gene PTK2B
# [4] = tested on: QSK
# [5] = tested on: RAF1
# [6] = tested on: RET
# [7] = tested on: RIOK1
# [8] = tested on: RIOK2
# [9] = tested on: RIOK3
# [10] = tested on: RIPK1
# 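Note: KINOMEscan kinase panel screen.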
Compound,%Inh [1],%Inh [2],%Inh [3],%Inh [4],%Inh [5],%Inh [6],%Inh [7],%Inh [8],%Inh [9],%Inh [10]
Cc1nc(N(C)[C@H]2CN(C(=O)CC#N)CC[C@H]2C)c2cc[nH]c2n1,4%,0%,0%,0%,0%,5%,0%,2%,8%,11%
COc1cc2ncn(-c3cc(OCc4ccc(S(C)(=O)=O)cc4)c(C(N)=O)s3)c2cc1OC [GW869979],0%,0%,0%,27%,0%,26%,0%,8%,0%,18%
COc1cc2ncn(-c3cc(OCc4ccncc4)c(C(N)=O)s3)c2cc1OC [GSK336313],7%,20%,0%,0%,7%,4%,31%,6%,12%,46%
COc1ccc(-c2coc3ccc(-c4nnc(SCc5cccc(C#N)c5)o4)cc23)cc1,0%,18%,0%,0%,14%,16%,0%,5%,11%,0%
